A selection: hits, their analogues and other compounds. The true share with any hit is near 1.1%.
OPRM1-OPRD1 inv = inverse agonists of human mu-delta opioid receptor heterodimerization. P35372+P41143. cell-based MOR-DOR heterodimer luminescence, inverse agonism. inhibition, % at 9.3 µM. 340,000 tested, 0.21% active. AID 504357; in the data active = inhibition above about 22%, passing the limit was not always enough
HTR5A ag ctr = counter-screen for OPRM1-OPRD1 agonists: human HTR5A agonism; P47898; HTR5A agonist assay, luminescence, cell-based; activation, % at 9.3 µM; 340,000 tested, 0.61% active; AID 504692; in the data active = activation mostly above about 9.5%, no sharp cut-off; inactive = mostly below about 7.6%
Target sequence (P47898 whole entry, looked up): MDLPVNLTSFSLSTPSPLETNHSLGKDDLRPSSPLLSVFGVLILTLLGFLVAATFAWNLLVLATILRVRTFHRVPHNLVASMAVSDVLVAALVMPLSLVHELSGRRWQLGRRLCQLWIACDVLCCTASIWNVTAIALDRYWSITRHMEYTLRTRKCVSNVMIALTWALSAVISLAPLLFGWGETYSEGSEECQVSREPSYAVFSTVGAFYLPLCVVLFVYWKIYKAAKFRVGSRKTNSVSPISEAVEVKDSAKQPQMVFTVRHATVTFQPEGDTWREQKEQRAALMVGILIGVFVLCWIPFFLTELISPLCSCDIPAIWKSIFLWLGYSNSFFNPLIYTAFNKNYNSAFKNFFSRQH
MOR-DOR ag-1 = agonists of human mu-delta opioid receptor heterodimerization. P35372+P41143. cells, OPRM1-OPRD1 heterodimerization, luminescence. activation, % at 9.3 µM. 340,000 tested, 0.3% active. AID 504326
HTR5A inv ctr = inverse agonist of human HTR5A in OPRM1-OPRD1 counter-screen; inhibition, % at 9.3 µM; HTR5A cell line, luminescence, inverse agonism; AID 504634; 340,000 tested, 0.083% active; P47898; in the data active = inhibition mostly above about 23%, no sharp cut-off; inactive = mostly below about 18%
MOR-DOR ag-2 = counter-screen for HTR5A agonists: OPRM1-OPRD1 heterodimerization agonism; 800 tested, 13% active; U2OS counter-screen cells, complementation luminescence, 3 h; shares compounds with HTR5A ag ctr; AID 504913; activation, % at 9.3 µM
HTR5A ag conf = confirmation of human HTR5A agonists | HTR5A agonist cell assay, luminescence | activation, % at 9.3 µM | shares compounds with HTR5A ag ctr | AID 504915 | 800 tested, 17% active; in the data active = activation above about 17%
A number is an active result; n = inactive; x = not tested or not shown. Cut-off read from the data, not from the text of the source, unless noted: active = activation above about 18%; inactive = the rest.

SMILES	OPRM1-OPRD1 inv	HTR5A ag ctr	MOR-DOR ag-1	HTR5A inv ctr	MOR-DOR ag-2	HTR5A ag conf
COc1ccccc1NCC(=O)N/N=C(\C)c1ccc(Br)s1	n	46	n	n	n	36
O=C(CC1CC2CCC1C2)OCC(=O)c1c[nH]c2ccccc12 (stereo not given)	n	15	n	n	n	n
Cn1c(CCNC(=O)c2cc(COc3ccc(F)c(F)c3)on2)nc2ccccc21	n	n	n	n	x	x
Cc1ccc(C(=O)c2c3ccc([N+](=O)[O-])cc3[n+]([O-])n2CCCC(N)=O)cc1	n	17	n	n	n	n
CC(=O)c1ccc(S(=O)(=O)N2CCCC(N(C)CCc3ccccn3)C2)cc1 (stereo not given)	n	n	n	n	x	x
COc1ccc(C(C)(C)C)cc1NC(=O)c1ccc2ncsc2c1	n	16.3	n	n	n	n
Cc1ccc(S(=O)(=O)N2CCOC2CNC(=O)C(=O)NCCc2c[nH]c3ccccc23)cc1 (stereo not given)	n	54	n	n	n	n
COc1ccc(NS(=O)(=O)c2cc(C(=O)OC(C)C(=O)N3CCOCC3)ccc2Cl)cc1 (stereo not given)	n	n	n	n	x	x
O=c1[nH]c(C2CCN(S(=O)(=O)c3ccc(C(F)(F)F)cc3)CC2)nc2c1nnn2Cc1ccc(F)cc1	n	18	n	n	n	n
Cc1cc(NC(=O)CSc2nc(-c3ccc(Cl)cc3)cs2)no1	n	20	n	n	n	n
CCCCCCCCCCn1c2c(c(=N)c3c1CCC3)CCC2	n	35	n	n	n	n
COc1ccc(NS(=O)(=O)c2ccc(C)c(C(=O)N(C)CC(=O)Nc3cccc(OC)c3)c2)cc1	n	n	n	n	x	x
O=C1OCCC1Sc1nnc(-c2cccs2)n1Cc1ccccc1 (stereo not given)	n	14.6	n	n	n	n
Cc1ccc2[nH]cc(CCNS(=O)(=O)c3ccc(F)cc3)c2c1	n	n	n	n	x	x
CN(C(=O)COC(=O)CNC(=O)c1ccc2ccccc2c1)c1c(N)n(Cc2ccccc2)c(=O)[nH]c1=O	n	n	n	n	x	x
Cc1ccc(Cn2nnc3c(=O)[nH]c(C4CCN(S(=O)(=O)c5ccc(C)cc5)CC4)nc32)cc1	n	n	n	n	x	x
CSc1ncccc1C(=O)NC(C)CCc1ccccc1 (stereo not given)	n	n	n	n	x	x
O=c1[nH]c2cc([N+](=O)[O-])ccc2c2ccccc12	n	n	n	n	x	x
CCc1cc[n+](-c2nc3ccccc3nc2C(=C=[N-])C#N)cc1	n	16	n	n	n	n
N#Cc1cccc(NC(=O)Cn2cnc(S(=O)(=O)N3CCCC3)c2)c1	n	n	n	n	x	x
CCC1=NC(c2ccc(OC)cc2)N(O)C1(C)C (stereo not given)	n	n	n	n	x	x
O=C(NCc1ccc2c(c1)OCO2)C1CC(=O)N(CCc2ccccc2)C1 (stereo not given)	n	n	n	n	x	x
Cc1ccc(S(=O)(=O)N2CCOC2CNC(=O)C(=O)NCCc2ccc(S(N)(=O)=O)cc2)cc1 (stereo not given)	n	n	n	n	x	x
CCOC(=O)c1ccc(NC(=S)NC(=O)C2CCCC2)cc1	n	n	n	n	x	x
C/C(=C\C(=O)O)C12CC3CC(CC(C3)C1)C2	n	n	n	n	x	x
SMILES	OPRM1-OPRD1 inv	HTR5A ag ctr	MOR-DOR ag-1	HTR5A inv ctr	MOR-DOR ag-2	HTR5A ag conf
O=C(NCCc1c[nH]c2ccccc12)C(=O)NCC1OCCCN1S(=O)(=O)c1ccc(F)cc1 (stereo not given)	n	16	n	n	n	24
Cn1c(CCNC(=O)c2ccccc2F)nnc1SCC(=O)Nc1nncs1	n	20	n	n	n	n
COc1ccc(NC(=S)N/N=C2\CC(C)(C)Oc3ccc(OC)cc32)cc1	n	19.2	n	n	n	n
Cc1cc(C)c(S(=O)(=O)Nc2ccc(-c3cn4ccccc4n3)cc2)c(C)c1	n	14.3	n	n	n	39.9
CCc1ccc(NC(=O)Cn2nc(C(F)(F)F)c3c2CCC3)cc1	n	20	n	n	n	n
FC(F)(F)c1cnc(N2CCCN(C(=S)Nc3ccccc3)CC2)c(Cl)c1	n	17	n	n	n	n
Cn1nnc(NC(=S)NC(=O)c2cccs2)n1	n	n	n	n	x	x
CCOc1ccccc1N(CC(=O)NCCSc1ccccn1)S(=O)(=O)c1ccc(C)cc1	n	30	n	n	n	n
Cc1cc(C)c(C#N)c(SCC(=O)Nc2cccc(S(=O)(=O)N3CCCC3)c2)n1	n	15	n	n	n	n
CCC(=O)c1ccc(OCC(=O)OCC(=O)NCCCc2ccccc2)cc1	n	n	n	n	x	x
COc1nc(-c2ccccc2)ccc1-c1noc(-c2cccs2)n1	n	19	n	n	n	n
O=C(NC(=S)NNC(=O)[C@H]1C[C@@H]1c1ccccc1)c1ccc(F)cc1	n	n	n	n	x	x
O=C(CSc1nncs1)Nc1cccc2ccccc12	n	n	n	n	x	x
COc1ccc2[nH]cc(CCNC(=O)C3CCCCC3)c2c1	n	52	n	n	n	n
C/C(=N\NC(=O)c1cc(C)nc2ccccc12)c1ccccn1	n	n	n	n	x	x
CC(C)=C1SC(N2CCN(c3cccc(Cl)c3)CC2)=NC1=O	n	14	n	n	35	n
Cc1ccc(Oc2nnc(-c3ccccc3)cc2C#N)cc1	n	18	n	n	n	n
CCOc1ccccc1NC(=S)N1C2CCC1CC(NC(=O)NC13CC4CC(CC(C4)C1)C3)C2 (stereo not given)	n	n	n	n	x	x
CCCn1nc([N+](=O)[O-])c(C(C#N)c2nc3ccccc3o2)c(Cl)c1=O (stereo not given)	n	n	n	n	x	x
CCCCCCCCCCCCCCCC[n+]1cccc2ccccc21	n	20	n	n	494	n
CCCn1ncc(CN2CCC(Cc3cccc(F)c3)(C(=O)OCC)CC2)c1C	n	n	n	n	x	x
CCN(CC)S(=O)(=O)c1ccc(C(=O)NCC2(N3CCOCC3)CCCCC2)cc1	n	n	n	n	x	x
Cc1ccc(C(=O)NC(=S)Nc2ccc(-c3ccc(CO)o3)cc2)cc1	n	15	n	n	n	n
O=C(NCCc1c[nH]c2ccccc12)C(=O)NCC1OCCN1S(=O)(=O)c1cc(F)ccc1F (stereo not given)	n	34	n	n	n	45
OC(CNCC1COc2ccccc2O1)COc1ccccc1F (stereo not given)	n	n	n	n	x	x
O=C(c1ccc(Cl)c(S(=O)(=O)N2CCCC2)c1)N1CCN(c2ccccc2F)CC1	n	21	n	n	n	n
O=C(NCc1ccccc1)c1ccc(F)c(F)c1	n	14	n	n	n	n

Screening results from PubChem.
